# Laboratory results from PubChem BioAssay (NCI).
# Compounds without any hit were thinned out: in the full panel of roughly 83,000, 20% have a hit.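 Compound tested at a single concentration for 48 hours in 96-well plates; a percent growth value below 10 was scored as active.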 The source made the active and inactive calls.
# Tested on: HL-60(TB) leukemia
# Assay: NCI-60 one-dose screen, 48 h (100 = growth as untreated, 0 = no growth, -100 = all killed)
# Details: 10 µM unless noted
row,SMILES,growth
1,O=S(=O)(NCCNc1nccc(-c2c(-c3cccc(F)c3)nc3sccn23)n1)c1ccc(Br)cc1,90.5% (inactive)
2,COc1cc(/C=C/C(=O)Nc2cccnc2Nc2ccc(F)cc2)cc(OC)c1OC,107% (inactive)
3,COc1cc(/C=C/c2cn[nH]c2-c2ccc(C)cc2)cc(OC)c1OC,4.76% (active)
4,CC1(/C=C/c2ccc(-c3ccccc3)cc2)CCn2cnc3ncnc(c32)N1O (stereo not given),2.02% (active)
5,Cc1cc(N2CCOCC2)nc(N(CCCNc2ccnc3cc(Cl)ccc23)Cc2ccc3c(c2)OCO3)n1,-60.9% (active)
6,Cc1nc(N=C(N)N)nc2ccc3ccccc3c12,22.6% (inactive)
7,CCOC(=O)Nc1cc2c(c(N)n1)N=C(c1ccccc1)CO2,-0.963% (active)
8,N#CC1=C(N)Oc2c(c(=O)[nH]c3ccc(Cl)cc23)C12C(=O)c1ccccc1C2=O,99.8% (inactive)
9,O=C1C(Cl)=C(Nc2cccc3ccccc23)C(=O)c2ccccc21,71.1% (inactive)
10,O=C(Nc1cccc(Cl)c1)Nc1nccs1,88.7% (inactive)
11,COc1ccc(-c2cc(-c3ccccc3)nc(SCCCCCCC(=O)NO)n2)cc1,8.06% (active)
12,CS/C(=C\c1ccc(C(=O)c2ccc(C)cc2)n1C)S(C)=O (stereo not given),53.6% [100 µM] (inactive)
13,COc1ccc(C2CC(c3ccc(Nc4ccnc5cc(Cl)ccc45)cc3)=NN2C=O)cc1 (stereo not given),-42.6% (active)
14,CC(=O)/C(=C/c1ccccc1)C(=O)CC(C)C,38.8% (inactive)
15,CCNc1ccc2ccccc2c1N=Nc1ccc(N=Nc2ccccc2)cc1,108% (inactive)
16,COc1ccc(NC(=O)Nc2ccc(-c3cccnc3)cc2N2CCC(CO)CC2)cc1,88.6% (inactive)
17,Cc1cc(Cc2cc(C)c(O)c(C)c2)cc(C)c1O,15.6% (inactive)
18,CCOC(=O)C(=Cc1c(-c2ccccc2)[nH]c2ccccc12)C(=O)OCC,-52% (active)
19,COc1ccc(/C=N\NC(=O)c2ccc3nc(-c4ccc(Cl)cc4)[nH]c3c2)cc1,96.3% (inactive)
20,CC(C)C[C@@H](NC(=O)[C@@H](Cc1ccccc1)NC(=O)c1cnccn1)B1O[C@H]2[C@H](O)[C@@H](C(=O)NCCCC[C@@H]3NC(=O)[C@@H](Cc4ccccc4)NC(=O)[C@H](CC(=O)O)NC(=O)CNC(=O)[C@H](CCCN=C(N)N)NC3=O)O[C@@H](CN)[C@H]2O1,-1.86% (active)

row,SMILES,growth
1,O=C(N/N=C/c1ccc2c(c1)OCO2)c1cnn2c1NC(c1ccccc1)C2 (stereo not given),56.3% (inactive)
2,COCc1cc2c(cc1Br)OCO2,105% (inactive)
3,CCN1CCN(c2nc3ccccc3c3c(=O)c4cc(F)ccc4sc23)CC1,104% (inactive)
4,CCCCCC/C=C1\CCC(CN2CCCC2)C1=O (stereo not given),62.2% (inactive)
5,O=C(Nc1cccc(-n2cc(-c3ccncc3)c(-c3ccc(Cl)c(O)c3)n2)c1)Nc1cc(C(F)(F)F)cc(C(F)(F)F)c1,-18.3% (active)
6,CS(=O)(=O)c1nccc(-c2c(-c3cccc(OCc4ccccc4)c3)nc3sccn23)n1,82.8% (inactive)
7,O=C(Cc1ccccc1Nc1c(Cl)cccc1Cl)NN1C(=O)/C(=C/c2ccc(Br)cc2)SC1=S,101% (inactive)
8,CCc1ccc(-c2nc(SCC(=O)NC3CCCCC3)n[nH]2)cc1,56.3% (inactive)
9,COc1ccccc1S(=O)(=O)Nc1ccc2c3c(cc(-c4cnn(C)c4)nc13)C(=O)N2C,-30.1% (active)
10,NC(=O)C1=C[C@H]2[C@H]3C=C[C@@]2(O)C(=O)O[C@@H]3O1,41.6% (inactive)
11,O=C1NC(=O)c2ncccc21,115% (inactive)
12,CC/C(=C(/c1ccc(Cl)cc1)c1ccc(OCCN2CCCCC2)cc1)c1ccc(Cl)cc1,68.5% (inactive)
13,Oc1ccc([S+](c2ccc(O)cc2)c2ccc(O)cc2)cc1,110% (inactive)
14,C#CCOc1ccc(C2=NN(C)C3N=C(Cl)c4ncn(C)c4N23)cc1OCC#C (stereo not given),98.6% (inactive)
15,NS(=O)(=O)c1cc(=O)[nH]c(=O)[nH]1,114% (inactive)
16,CNC(=O)c1cccnc1,99.5% (inactive)
17,O=C(CCc1nc(-c2cccc(Cl)c2)no1)Nc1ccccn1,102% (inactive)
18,O=C(CC(NC(=O)OCc1ccccc1)C(=O)OCc1ccccc1)OCc1ccccc1 (stereo not given),126% (inactive)
19,O=C(c1ccccc1)c1c(/C=C/c2ccccc2)nc2ccccc2c1/C=C/c1ccc(Br)cc1,112% (inactive)
20,O=C(Nc1ccccc1OC(=O)c1ccccc1)c1ccccc1,0.315% (active)
